Inconclusive results are not listed. A call without a number means that no potency is given here. Activity calls are given as the source filed them. The call rests on the fitted dose curve; in most records, active means well fitted inhibition curve with a large enough effect; inconclusive means small, poorly fitted or top-dose-only effect, or effect the other way; inactive means flat fitted curve, though single readings scatter.
Molecular target: Ubiquitin carboxyl-terminal hydrolase 2 (Homo sapiens) (UniProt O75604)
Sequence (O75604 whole entry, looked up): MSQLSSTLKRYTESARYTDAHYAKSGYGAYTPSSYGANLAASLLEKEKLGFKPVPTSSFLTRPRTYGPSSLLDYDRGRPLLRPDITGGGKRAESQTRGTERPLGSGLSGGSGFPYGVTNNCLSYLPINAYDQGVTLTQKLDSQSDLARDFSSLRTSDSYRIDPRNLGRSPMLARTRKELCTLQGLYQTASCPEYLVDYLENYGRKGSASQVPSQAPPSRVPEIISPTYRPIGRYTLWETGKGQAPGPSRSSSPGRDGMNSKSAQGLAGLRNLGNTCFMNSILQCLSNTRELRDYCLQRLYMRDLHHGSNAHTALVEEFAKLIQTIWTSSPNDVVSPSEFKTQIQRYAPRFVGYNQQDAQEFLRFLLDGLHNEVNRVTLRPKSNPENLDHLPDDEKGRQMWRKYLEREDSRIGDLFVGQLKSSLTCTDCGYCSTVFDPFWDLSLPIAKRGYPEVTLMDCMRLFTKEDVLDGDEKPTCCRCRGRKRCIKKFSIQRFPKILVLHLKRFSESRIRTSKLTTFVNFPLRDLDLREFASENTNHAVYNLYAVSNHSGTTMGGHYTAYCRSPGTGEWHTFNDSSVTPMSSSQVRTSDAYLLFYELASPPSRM
Assay: Confirmation Assay for Inhibitors of Ubiquitin-specific Protease USP2a Using CHOP2 as the Reporter; further: nearly all actives have a fitted effect of over 55% in size
Settings: USP2 core, Ub-CHOP2 coupled reporter fluorescence; series mostly up to 38.3 µM
In short: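 Ub-CHOP2 cleavage coupled to reporter activation was read by fluorescence after 60 min at RT, with 25 nM final Ub-CHOP2 and substrate. Enzyme (10 nM final USP2 core) first sat 30 min with compound; data were normalized to NEM and fitted to concentration-response curves.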
Potency means the concentration at half of the fitted maximal effect.

SMILES | Potency
Cc1ccc(C(=O)N(c2c(C)n(C)n(-c3ccccc3)c2=O)C(C)C)cc1 | inactive
O=C(c1ccccc1)N1CCN(C(=O)N2CCCCC2)CC1 | inactive
COc1cc2cc(CN(CCN3CCCC3)C(=O)Nc3ccc(F)cc3)c(=O)[nH]c2cc1OC | inactive
O=C(CSc1nccc(=O)[nH]1)N1N=C2/C(=C/c3ccco3)CCCC2C1c1ccco1 (stereo not given) | inactive
CC1=C(C(=O)OC(C)C)C(C)C(C(=O)OC(C)C)=C(C)N1 | inactive
CN(C)c1ccc(NC(=O)CSCc2nc3c(nnn3Cc3ccc(F)cc3)c(=O)[nH]2)cc1 | inactive
CC(/C=N/NC(=O)c1cc(-c2cccs2)[nH]n1)=C\c1ccccc1 | inactive
O=C(Nc1ccc2nc(-c3ccco3)c(-c3ccco3)nc2c1)N1CCN(c2ccccn2)CC1 | 16.5 µM (active)
Cc1ccc(S(=O)(=O)Nc2ccccc2C(=O)Nc2nc(-c3ccc(F)cc3)cs2)cc1 | 14.7 µM (active)
CCNC1=C(Cl)C(=O)c2ccccc2C1=O | inactive
CCOc1ccc(S(=O)(=O)N(CC(=O)O)c2ccccc2)cc1 | inactive
O=C(NC12CC3CC(CC(C3)C1)C2)C1=COCCO1 | inactive
NC(=O)CC(NC(=O)Cc1ccc(Br)cc1)c1ccc(N2CCC(Cc3ccccc3)CC2)c([N+](=O)[O-])c1 (stereo not given) | inactive
CCOC(=O)c1[nH]c2ccc(OC)cc2c1NC(=O)CCN1CCC(C)CC1 | inactive
COc1cc(C)ccc1OCCOc1cc(C)ccc1Cl | inactive
COC(=O)[C@@]12CCCCN1[C@H](c1ccc(-c3ccc(Cl)c(Cl)c3)cc1)[C@H]1C(=O)N(C)C(=O)[C@H]12 | inactive
CCN(CC)c1ccc2nc3ccccc3[n+](CC)c2c1 | inactive
CCn1nc(C(=O)N[C@@H](CCSC)c2nc3ccccc3[nH]2)c2ccccc2c1=O | inactive
COc1cc(C(O)P(=O)(OC(C)C)c2ccc(N(C)C)cc2)cc(OC)c1OC (stereo not given) | inactive
Cc1ccc(S(=O)(=O)Nc2ccc(N3CCOCC3)cc2)cc1 | inactive

Reference: PubChem BioAssay AID493168 (National Center for Advancing Translational Sciences (NCATS), 2011)
